PubChem BioAssay AID1008 (NMMLSC, 2008)
Out of some 190,000 compounds screened, about 240 (0.13%) were called active. The sample as a whole holds a higher share of actives than the screen did. A number with no mark means an inactive call. Rule as the data show it: active = inhibition above about 40%.

Each compound was assayed against Bcl-2-related protein A1 (Homo sapiens) (UniProt Q16548) (assay: Bfl-1/Bim complex disruptors – biochemical, multiplexed, bead-based flow cytometry, primary screen (AID 1008;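 also: 0% = wells without compound plus tracer and 100% = blocker peptide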)). Conditions: Bim-Bfl-1 binding inhibition, at 10 µM, hits give high values.
Bcl-2-related protein A1 (Homo sapiens), sequence (Q16548 whole entry, looked up): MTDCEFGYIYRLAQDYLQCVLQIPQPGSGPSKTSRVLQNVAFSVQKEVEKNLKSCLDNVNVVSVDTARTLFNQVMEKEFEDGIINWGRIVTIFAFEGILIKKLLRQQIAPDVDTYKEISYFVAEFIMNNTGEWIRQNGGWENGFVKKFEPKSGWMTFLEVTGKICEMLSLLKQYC

**Q.** CCCCCN(C(=O)NC(=O)Nc1cccc(C)c1C)S(C)(=O)=O was tested. Which inhibition did it give?
**A.** -7%

**Q.** Which inhibition does the source give for COC(c1ccccc1)c1nnc(CCC(=O)N2CCN(CCOc3ccccc3)CC2)o1 (configuration not stated) here?
**A.** -5%

**Q.** How did the inhibition turn out when COC(=O)COc1ccc(C2NC(=O)NC(C)=C2C(=O)NCc2ccccc2)cc1OC (configuration not stated) was run?
**A.** -9%

**Q.** How did the inhibition turn out when CC(=O)Nc1ccc(NC(=S)NC(=O)/C=C/c2ccccc2)cc1 was run?
**A.** -3%

**Q.** With C=CCOC(=O)C1=C(C)N=C2SCCC(=O)N2C1/C=C/c1ccccc1OC (configuration not stated) as the compound, how does the inhibition read?
**A.** -9%

**Q.** For O=C(Cn1nc(CNc2ccc(Cl)cc2)[n+]2c1CCCCC2)c1ccc(Cl)cc1, which inhibition is on record?
**A.** -16%

**Q.** Which inhibition does the source give for Cc1nnc(-c2ccc(Oc3ccc(C)c(C)c3)c([N+](=O)[O-])c2)o1 here?
**A.** 9%

**Q.** For O=C(Nc1nc(-c2cccnc2)cs1)c1ccccc1F, which inhibition is on record?
**A.** -9%

**Q.** O=C(O)c1cccc(S(=O)(=O)Nc2ccc(O)cc2Sc2nc3ccccc3s2)c1 was tested. Which inhibition did it give?
**A.** 7%

**Q.** With CC1(C)C2CCC1(C)C(OC(=O)c1ccc(O)cc1)C2 (configuration not stated) as the compound, how does the inhibition read?
**A.** 2%

**Q.** With Cc1cccc(Cn2cnc3c(N)c(C)c(C)cc32)c1 as the compound, how does the inhibition read?
**A.** -4%

**Q.** Which inhibition does the source give for O=C(CN1CCCCCC1)NCCN1C(=O)S/C(=C\c2ccccc2Cl)C1=O here?
**A.** -4%

**Q.** With Cc1cccc(CSc2nc3c(c(=O)n2C)SCC3)c1 as the compound, how does the inhibition read?
**A.** -2%

**Q.** How did the inhibition turn out when CC(C)CN(C(=O)CN1CCN(S(=O)(=O)c2ccccc2)CC1)c1c(N)n(CC(C)C)c(=O)[nH]c1=O was run?
**A.** -2%

**Q.** COc1ccc(OC)c2[nH]c(=O)c(CCNC(=O)C(=O)c3c[nH]c4ccccc34)cc12 was tested. Which inhibition did it give?
**A.** -9%

**Q.** Which inhibition does the source give for CCC(O)C1CCN(Cc2cn(-c3ccc(OC)cc3)nc2-c2cccc(F)c2)CC1 (configuration not stated) here?
**A.** -8%

**Q.** How did the inhibition turn out when COc1ccc(CNC(=O)COC(=O)/C=C/c2ccc(S(=O)(=O)N3CCOCC3)cc2)cc1 was run?
**A.** -3%

**Q.** With Cc1ccc2c(c1)C1CN(C)CCC1N2C(=S)Nc1ccc(OC(F)F)cc1 (configuration not stated) as the compound, how does the inhibition read?
**A.** -7%

**Q.** CC(/C=N/NC(=O)c1cc(-c2ccc3ccccc3c2)n[nH]1)=C\c1ccco1 was tested. Which inhibition did it give?
**A.** 8%

**Q.** COc1ccc(CN2CCNC(=O)C2CC(=O)N(C)Cc2ccccn2)cc1OC (configuration not stated) was tested. Which inhibition did it give?
**A.** -2%

**Q.** For O=C(COC(=O)/C(=C/c1cccs1)c1cccs1)NCc1ccccc1Cl, which inhibition is on record?
**A.** 0%

**Q.** With CC1Cc2ccccc2N1C1=CC(=O)CC(C)(C)C1 (configuration not stated) as the compound, how does the inhibition read?
**A.** -4%

**Q.** How did the inhibition turn out when CCc1ccc(NC(=O)C(=O)N/N=C(\C)CC(=O)NCCOC)cc1 was run?
**A.** -3%

**Q.** Which inhibition does the source give for CC(C(=O)NC1CCCC1)N(c1ccc(Oc2ccccc2)cc1)S(C)(=O)=O (configuration not stated) here?
**A.** -2%

**Q.** How did the inhibition turn out when O=C(O)CCS(=O)(=O)c1ccc(-c2ccccc2)cc1 was run?
**A.** 0%

**Q.** With Cc1ccc(CC(=O)Nc2ccc(OC(F)F)c(Cl)c2)cc1C as the compound, how does the inhibition read?
**A.** -6%

**Q.** For CCc1nnc(NC(=O)/C=C/c2ccc(C)o2)s1, which inhibition is on record?
**A.** -1%

**Q.** CCOc1cc(CNn2c(C)nnc2SCC(=O)NC(C)(C)C)ccc1OCC(=O)NC(C)(C)C was tested. Which inhibition did it give?
**A.** -7%

**Q.** Which inhibition does the source give for COc1ccc(S(=O)(=O)Nc2ccc(O)c(Sc3nc4ccccc4s3)c2)cc1 here?
**A.** 9%

**Q.** With COC(=O)Cn1cc(/C=C/[N+](=O)[O-])c2ccccc21 as the compound, how does the inhibition read?
**A.** 4%

**Q.** Which inhibition does the source give for OCCC1CN(Cc2ccc3nsnc3c2)CCN1C1CCCC1 (configuration not stated) here?
**A.** -8%

**Q.** How did the inhibition turn out when O=C(CCN1CCCCC1)N=Nc1c(O)[nH]c2ccccc12 was run?
**A.** 0%

**Q.** CN(c1ccc(C(=O)NCc2ccccn2)cc1)S(C)(=O)=O was tested. Which inhibition did it give?
**A.** -18%

**Q.** For CC(/C=N/NC(=O)c1ccncc1)=C\c1ccco1, which inhibition is on record?
**A.** -1%

**Q.** For CC(C)C(C)(C#N)NC(=O)CSc1nc2scc(-c3ccccc3)c2c(=O)[nH]1 (configuration not stated), which inhibition is on record?
**A.** 3%

**Q.** With CCOC(=O)Cc1csc(NC(=O)COc2ccc3c(C)cc(=O)oc3c2)n1 as the compound, how does the inhibition read?
**A.** -4%

**Q.** How did the inhibition turn out when C/C(=N\NC(=O)c1cc2c(s1)CCC(C)C2)c1cccnc1 (configuration not stated) was run?
**A.** 0%

**Q.** CSCc1cc(N(C)C)nc(SCc2ccc(Cl)cc2Cl)n1 was tested. Which inhibition did it give?
**A.** 52% (active)

**Q.** Which inhibition does the source give for CCOc1ccccc1/C=N/NC(=O)CNC(=O)COc1ccccc1 here?
**A.** 54% (active)

**Q.** Which inhibition does the source give for C=CCOCCN(C)C1=NS(=O)(=O)c2ccccc21 here?
**A.** -4%

**Q.** With CN(C(=O)c1c(Cl)cnn1C)C12CC3CC(CC(C3)C1)C2 as the compound, how does the inhibition read?
**A.** 21%

**Q.** How did the inhibition turn out when CCn1c(C(C)NC(=O)c2ccc(C)cc2)n[nH]c1=S (configuration not stated) was run?
**A.** 1%

**Q.** For CCC(=O)c1ccc(OCC(O)Cn2nc(C)c(C(C)=O)c2C)cc1 (configuration not stated), which inhibition is on record?
**A.** 0%

**Q.** With COc1ccc(N2C(=O)C(CC(=O)Nc3ccc(F)cc3)N(CCc3cccs3)C2=O)cc1 (configuration not stated) as the compound, how does the inhibition read?
**A.** -3%

**Q.** How did the inhibition turn out when C=CS(=O)c1sc(Cl)c(N2CCOCC2)c1[N+](=O)[O-] (configuration not stated) was run?
**A.** 57% (active)

**Q.** Which inhibition does the source give for O=c1[nH]n2c(=O)c3c([nH]c2c1N=Nc1ccccc1)CCC3 here?
**A.** 0%

**Q.** Cc1cccc(NC(=S)NCCN(C2CCCCC2)C2CCCC2)c1 was tested. Which inhibition did it give?
**A.** -2%

**Q.** CN(C)C(=O)CSc1n[nH]c(-c2ccco2)n1 was tested. Which inhibition did it give?
**A.** 2%

**Q.** With Cc1oc2c(c1C(=O)N1CCOCC1)C(=O)c1ccccc1C2=O as the compound, how does the inhibition read?
**A.** -1%

**Q.** Cc1cccc2cc(CN(C(=O)c3cccs3)c3ccccc3)c(=O)[nH]c12 was tested. Which inhibition did it give?
**A.** -5%

**Q.** How did the inhibition turn out when Cc1cc(/C=C2/NC(=O)NC2=O)c(C)n1-c1cccnc1 was run?
**A.** -4%

**Q.** For CN(C(=O)COc1ncnc2c1cnn2-c1ccccc1)C1CCCCC1, which inhibition is on record?
**A.** -7%

**Q.** For COc1cccc(NC(=O)Cn2c3ccccc3c3nc4n(c(=O)c32)CCS4)c1, which inhibition is on record?
**A.** 2%

**Q.** Which inhibition does the source give for N=c1c2c3c(sc2ncn1N)CCCC3 here?
**A.** -7%

**Q.** Which inhibition does the source give for CC(C)n1c(O)c(N=Nc2ccccn2)c2ccccc21 here?
**A.** -1%

**Q.** How did the inhibition turn out when CSCc1cc(N2CCOCC2)nc(SCc2ccc(Cl)cc2Cl)n1 was run?
**A.** -15%

**Q.** Which inhibition does the source give for O=C(O)CSc1nccc2ccccc12 here?
**A.** 5%

**Q.** For O=C(NCc1ccccn1)c1ccc2nc(-c3ccco3)c(-c3ccco3)nc2c1, which inhibition is on record?
**A.** 43% (active)

**Q.** With CC1(c2ccccc2)CC(C)(C)N(C(=O)c2cc([N+](=O)[O-])cc([N+](=O)[O-])c2)c2ccccc21 (configuration not stated) as the compound, how does the inhibition read?
**A.** -1%

**Q.** For CCn1c(CNC(=O)c2ccco2)nnc1SCC(=O)Nc1cccc(F)c1, which inhibition is on record?
**A.** -1%

**Q.** C/C(=N\NC(=O)COc1c(C)cccc1C)c1cccs1 was tested. Which inhibition did it give?
**A.** -7%

**Q.** Which inhibition does the source give for COc1cccc(CNC(=O)CCC2CCCN(Cc3ccc(OC(F)F)cc3)C2)c1 (configuration not stated) here?
**A.** -4%
